Screens: PubChem, National Center for Advancing Translational Sciences (NCATS)
This is a sample that favours compounds with a hit; in the whole collection about 15% have one here.
DT40 TDP1 no CPT = qHTS for Inhibitors of human tyrosyl-DNA phosphodiesterase 1 (TDP1): qHTS in cells in absence of CPT. hit rate 15% among 420,000. AID 686978, 2013. Potency, µM (titrated, usually from 46.2 µM), without a hit: top-dose activity change, negative = growth inhibition, usual class: inhibitors. DT40 Tdp1-/- hTDP1 cells, no CPT, ATP luminescence, 48 h; also: nearly all actives have a fitted effect of over 55% in size
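Seeded 400 DT40-hTDP1 cells/well (vehicle DMSO, no 20 nM CPT); pinned compounds; ≥48 hr at 37 °C; CellTiter-Glo luminescence as viability measure.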
TDP1 cell CPT = DT40-hTDP1 cell growth loss with CPT; chicken DT40 Tdp1-/-;hTDP1 cells + 20 nM CPT, ATP luminescence, 48 h; Potency, µM (top dose mostly 46.2 µM), for the others: at the top dose activity change, negative = growth inhibition, actives largely listed as inhibitors; hit rate 12% among 420,000; AID 686979; also: nearly all actives have a fitted effect of over 55% in size
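Chicken DT40 Tdp1-/- cells complemented with human TDP1, 400 cells/well, exposed to compounds plus 20 nM camptothecin for at least 48 h at 37 C; viability read as ATP content by CellTiter-Glo luminescence.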
RORgamma inh = inhibitors of mouse ROR gamma transcriptional activity. P51450. Drosophila S2 Gal4-RORgamma UAS-luciferase reporter, 20 h. Potency, µM (doses to about 53.6 µM), without a hit: top-dose activity change, negative = inhibition, hits mostly inhibitors. hit rate 5.4% among 310,000. AID 2551; also: nearly all actives have a fitted effect of over 60% in size
Target sequence (P51450 whole entry, looked up, the tested form may be a part): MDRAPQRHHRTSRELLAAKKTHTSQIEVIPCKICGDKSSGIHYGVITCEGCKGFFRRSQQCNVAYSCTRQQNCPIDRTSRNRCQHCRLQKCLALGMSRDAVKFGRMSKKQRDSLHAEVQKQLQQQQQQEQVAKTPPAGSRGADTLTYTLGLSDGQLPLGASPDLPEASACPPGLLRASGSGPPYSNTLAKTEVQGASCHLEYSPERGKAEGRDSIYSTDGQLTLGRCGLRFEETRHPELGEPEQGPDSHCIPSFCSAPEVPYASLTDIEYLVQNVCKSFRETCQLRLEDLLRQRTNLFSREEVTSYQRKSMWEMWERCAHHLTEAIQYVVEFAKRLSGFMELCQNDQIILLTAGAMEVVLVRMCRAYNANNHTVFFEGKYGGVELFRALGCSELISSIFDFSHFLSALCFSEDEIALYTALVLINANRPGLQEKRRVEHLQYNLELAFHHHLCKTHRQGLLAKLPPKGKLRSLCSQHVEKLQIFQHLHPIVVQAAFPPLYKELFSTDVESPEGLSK
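Luminescence from a UAS-regulated Photinus luciferase reporter in stably transfected Drosophila Schneider cells is measured; decreased signal marks ROR gamma inhibition. Fusion expression is induced by 700 uM copper sulfate for 20 hr.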
12-LOX inh = inhibitors of human 12S-lipoxygenase ALOX12. P18054. purified 12hLO, xylenol orange hydroperoxide absorbance. Potency, µM (titrated, usually from 108 µM), without a hit: at the highest dose activity change, negative = inhibition, usual class: inhibitors. hit rate 1.1% among 580,000. AID 1671190
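Hydroperoxide product was detected by ferrous iron/xylenol orange as the 573 to 405 nm absorbance ratio. Arachidonic acid at 40 uM (final) was turned over for 30 min at room temperature by 150 nM human 12hLO, pH 7.0 Hepes buffer, after 15 min compound preincubation.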
ELG1 repair inh = inhibitors of ELG1-dependent DNA repair in HEK293T cells | HEK293T ELG1-luciferase reporter, luminescence, 16 h; DNA damage induced by 5-fluorouridine | Potency, µM (series often up to 46.1 µM), for inactives: at the top dose activity change, negative = inhibition, usual class: inhibitors | hit rate 2.3% among 330,000 | AID 504467; also: nearly all actives have a fitted effect of over 55% in size
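In this reporter screen, reduction of luminescence relative to DMSO vehicle indicated activity. Compounds and 5-fluorouridine were added together to 2,000 cells per well, incubated for 16 hr at 37 °C, then developed with ONE-Glo.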
VP16 counter = inhibits Gal4-VP16 luciferase reporter, ROR gamma counter-screen; Potency, µM (doses to about 53.6 µM), without a hit: top-dose activity, negative = inhibition, actives largely listed as inhibitors; AID 2546; hit rate 3.5% among 310,000; Drosophila S2 Gal4-VP16 UAS-luciferase, luminescence, 20 h;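 also: Gal4-VP16 expression switched on by copper sulfate through the metallothionein promoter; nearly all actives have a fitted effect of over 50% in size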
Starred values were filed as active, the others as inactive; ? = inconclusive; . = no result given; ! = not confirmed by another sample; [ ] = another dose, or the depositor's remark. Calls follow the shape of the dose curve; as a rule, active = well fitted curve in the direction sought with a large enough effect; inconclusive = small, poorly fitted or top-dose-only effect, or another doubt; inactive = no such curve, though single readings can be large; an effect the other way counts as inactive or inconclusive. % is scaled to controls: 0 for no effect and ±100 for the full control effect; potency is read from the fitted curve at half-maximal effect.

SMILES | DT40 TDP1 no CPT | TDP1 cell CPT | RORgamma inh | 12-LOX inh | ELG1 repair inh | VP16 counter
O=C(CCC[C@@H]1[C@H]2CCCN3CCC[C@@H](CN1C(=O)c1ccccc1)[C@@H]23)Nc1ccccc1 | . | . | . | -2.5% | . | .
COc1ccc(COc2cccnc2N)cc1 | -29.7% | -29.4% | 30.6% | 92.9% | ? | 1.0%
O=C(CSc1nc2ncc(Br)cc2[nH]1)c1ccc([N+](=O)[O-])cc1 | ? | 18.4µM* | -79.8% | ? | 4.1% | -85.4%
CCc1n[nH]c(=S)n1/N=C/C(C)=C\c1ccccc1 | -22.5% | 13.6% | 7.08µM* | ? | -14.8% | 5.62µM*
Cc1cc(O)c(/C=N/Nc2cccc(Cl)c2)c(=O)o1 | ? | -10.1% | ? | ? | -0.2% | -8.8%
COc1ccc(CCCc2nnc(SCC(=O)Nc3ccc(C)cc3)o2)cc1C | 1.8% | 7.0% | . | 17.8µM*! | . | .
CC(=O)Nc1nnc(-c2ccco2)o1 | 4.1% | 15.2% | -19.1% | 0.8% | -1.0% | 5.5%
CCN(CC)C(=O)c1ccc(CNC(=O)N(C)C(C2CC2)C2CC2)cc1 | . | . | . | 6.4% | . | .
CN(C)C(=O)C1CN(C(=O)c2ccccc2Br)CC12CCOCC2 (configuration not stated) | . | . | . | 24.6% | . | .
COc1ccc2c(c1)O[C@@H](c1cccc(C(F)(F)F)c1)[C@H](OC(=O)Nc1ccc(OC(F)F)cc1)C2=O | 20.6µM* | ? | -7.7% | . | ? | 0.0%
COc1c(Cl)cc(Cl)cc1C(=O)Nc1ccc(C(=O)O)cc1 | -6.4% | -6.4% | -11.4% | -17.4% | 0.8% | 1.4%
O=C(NNC(=O)c1ccccn1)c1ccc(OC(F)F)cc1 | 4.61µM* | 5.8µM* | . | 10.1% | -13.4% | .
COc1ccc2c(=O)cc(-c3ccccc3F)oc2c1 | 20.6µM* | ? | 4.2% | 129.5% | ? | -13.2%
C=CCn1cc(/C=N/NC(=O)COc2cccc3cccnc23)c2ccccc21 | 16.4µM* | 14.6µM* | 12.4% | -5.4% | -39.1% | -4.3%
O=C(CCc1ccccc1)NNC(=S)NC(=O)c1ccccc1 | 14.6µM* | 7.31µM* | 4.47µM* | ? | 13.9% | ?
CN(C)C(=O)c1ccc(NC(=O)c2ccccc2CSc2nc3ccccc3o2)cc1 | . | . | . | 5.2% | . | .
Cc1ccc(S(=O)(=O)Nc2ccc(S(=O)(=O)Nc3ncccn3)cc2)cc1 | -19.3% | -1.7% | -17.1% | 0.8% | -7.0% | -2.0%
CCOc1cnn(-c2ccccc2)c(=O)c1Cl | 16.4µM* | ? | 17.4% | 229.1% | ? | -5.3%
Clc1ccc(-n2ncc3c(NCC4CCCO4)ncnc32)cc1 (configuration not stated) | 16.4µM* | 16.4µM* | -31.4% | 23.0%[57.4 µM] | ? | -29.5%
CC1=NN(C2=NS(=O)(=O)c3ccccc32)C(C)(O)C1 (configuration not stated) | 0.366µM* | 0.411µM* | 1.26µM* | 0.0% | 26.6% | 3.55µM*
C/C(N)=C(/C#N)C(NC(=O)c1ccco1)(C(F)(F)F)C(F)(F)F | . | . | . | 3.3% | . | .
O=C(NCC(=O)N1CCCC1)C(=O)Nc1ccc2cc[nH]c2c1 | . | . | . | 1.1% | . | .
O=C(Oc1ccc(Br)cc1C(=S)N1CCCCC1)c1cc([N+](=O)[O-])cc([N+](=O)[O-])c1 | ? | ? | 17.8µM* | . | -7.3% | -0.5%
Cc1ccc(CC(=O)N2CCN(c3ccc([N+](=O)[O-])cc3)CC2)cc1 | 7.31µM* | ? | ? | -24.0% | -21.8% | 35.5µM*
CCCc1ccc(C(=O)/C(C#N)=C\c2cn[nH]c2C(C)(C)C)cc1 | . | . | . | -11.9% | . | .
SMILES | DT40 TDP1 no CPT | TDP1 cell CPT | RORgamma inh | 12-LOX inh | ELG1 repair inh | VP16 counter
CC(C#N)OC(=O)c1cc(C(C)C)nc2ccccc12 (configuration not stated) | . | . | . | -5.9% | . | .
CO/N=C/c1ccc(Oc2ccc([N+](=O)[O-])cc2[N+](=O)[O-])c(OC)c1 | 16.4µM* | ? | -5.1% | -15.8% | 11.2% | -4.5%
CCn1c(SCC(=O)Nc2cccc(NC(C)=O)c2)nnc1-c1ccco1 | 6.0% | 2.9% | 8.2% | -10.7% | -6.4% | -1.1%
O=C(Nc1ccc(Br)cc1)c1cccn1-c1ncc(C(F)(F)F)cc1Cl | ? | 15.8µM* | ? | ? | 0.1% | -8.6%
O=C(NCC1CCCN1S(=O)(=O)c1cccs1)c1ccc(F)cc1 (configuration not stated) | ? | ? | . | 10.5% | 0.5% | .
Cc1ccc(OCC(=O)c2ccc3c(c2)N(CCCC(=O)N2CCOCC2)C(=O)CO3)c(Cl)c1 | . | . | . | 10.3% | . | .
O=C(CSc1ncc(-c2ccccc2)n1-c1ccccc1)NCc1ccco1 | 16.4µM* | ? | -2.5% | 15.7% | -14.9% | 22.5%
CC(C)C(=O)N1CCN(C(=O)c2cn(C)c3ccccc23)CC1 | . | . | . | -0.8% | . | .
O=C(Nc1nnc(-c2ccco2)o1)c1ccc(N2C(=O)CCC2=O)cc1 | -2.6% | 3.1% | 11.2µM* | -0.1% | 17.0% | ?
COc1cc(NC(=O)c2nc3ccccc3nc2OC)cc(OC)c1OC | . | . | . | -6.9% | . | .
